40 compounds from PubChem BioAssay (NCATS) can be followed below.

A short description of the assay: High-throughput drug toxicity screening in the BPDCN cell line Gen2.2 (AID 1224824). Particulars: Gen2.2 BPDCN cells; at 45.8 µM (top of the series) unless noted. The source says:
Blastic plasmacytoid dendritic cell neoplasm (BPDCN) is a rare, aggressive and largely incurable hematologic malignancy originating from plasmacytoid dendritic cells (pDCs). Although an initial response to chemotherapy is common, BPDCN prognosis is extremely poor and most patients relapse with drug-resistant disease leading to a median overall survival of ~1 year after diagnosis. To explore novel potential therapeutic strategies in BPDCN, we performed a high-throughput drug toxicity screening in BPDCN cell liens, using of a library of 1,912 small molecules, enriched for compounds that are either approved or in early stages of development for cancer therapy.
A total of 500 exponentially growing Gen2.2 cells were seeded per well in 5 uL of media (RPMI + Glutamine, without phenol red plus10% FBS and 1X Pen/Strep) into 1536-well solid white high base tissue culture treated Greiner One Bio Plates (789173-F), using a multidrop combi dispenser and a small sterile cassette. Compounds and controls totaling 23nL per well (negative control DMSO and positive control 9.2 uM Bortezomib-final) were immediately added to the plates using a 1536 head pin tool from Kalypsys. The plates were then covered with stainless steel gasket lids from Kalypsys and incubated for 48 hours at 37C under 95% relative humidity with 5% CO2. After 48 hours, the plates were removed and allowed to reach room temperature before 3 uL of Cell Titer Glo reagent (Promega) were added using an Aurora Flying Reagent Dispenser Bioraptor. The plates were then spun at 1000 rpms to remove bubbles and incubated for 15 minutes at room temperature before reading on a ViewLux using a luminescent filter with a 10 second exposure. The relative luciferase units were used to calculated percent activity using DMSO as 100% and Bortezomib as 0%.
Consider `O=C(Nc1nc2cccc(-c3ccc(CN4CCS(=O)(=O)CC4)cc3)n2n1)C1CC1`, for which the cell viability, % of control (lower = more cytotoxic) amounted to 107%.

Take `CC(C)(C)OC(=O)Nc1ccc(-c2cc(C(=O)NCCCCCCC(=O)NO)no2)cc1`: the cell viability, % of control (lower = more cytotoxic) came out at 4.96%.

With `CC(C)(O)c1cc2nc(-c3cnc(N)nc3)nc(N3CCOCC3)c2s1`, the cell viability, % of control (lower = more cytotoxic) amounted to 33.5%.

On to `O=C(Cc1ccc(-c2ccc(OCCN3CCOCC3)cc2)cn1)NCc1ccccc1`, for which the cell viability, % of control (lower = more cytotoxic) turned out to be 49.1%.

For `CC(=O)OCCN1C(=O)c2c(C)nc3ccc(S(=O)(=O)N4CCOCC4)cc3c2C1=O`, the cell viability, % of control (lower = more cytotoxic) stood at 69.9%.

In the case of `Cn1c(CNc2ccc(C(=N)N)cc2)nc2cc(C(=O)N(CCC(=O)O)c3ccccn3)ccc21`, the cell viability, % of control (lower = more cytotoxic) stood at 125% [at 23.2 µM].

In the case of `C[C@H]1C[C@@H]2[C@@H]([C@@H](O)C[C@@]3(C)[C@H]2CC[C@]3(O)C(=O)CO)[C@@]2(C)C=CC(=O)C=C12`, the cell viability, % of control (lower = more cytotoxic) stood at 111%.

For `Cc1cn(-c2cc(NC(=O)c3ccc(C)c(Nc4nccc(-c5cccnc5)n4)c3)cc(C(F)(F)F)c2)cn1`, the cell viability, % of control (lower = more cytotoxic) amounted to 231%.

As to `C[C@@H]1CN(CC(=O)Nc2ccc3c(c2)Cc2cccc(-c4cc(=O)cc(N5CCOCC5)o4)c2S3)C[C@H](C)O1`, the cell viability, % of control (lower = more cytotoxic) amounted to 11.9%.

Regarding `NC(=O)Nc1cc(-c2cccc(F)c2)sc1C(=O)N[C@H]1CCCNC1`, the cell viability, % of control (lower = more cytotoxic) came out at 7.53%.

For the compound `Cc1ccc(C(=O)Nc2ccc(CN3CCN(C)CC3)c(C(F)(F)F)c2)cc1C#Cc1cnc2cccnn12`, the cell viability, % of control (lower = more cytotoxic) came to 10.5%.

As for `COC(=O)c1ccc2c(C(=Nc3ccc(N(C)C(=O)CN4CCN(C)CC4)cc3)c3ccccc3)c(O)[nH]c2c1`, the cell viability, % of control (lower = more cytotoxic) was 213%.

In the case of `Nc1ccn([C@@H]2CS[C@H](CO)O2)c(=O)n1`, the cell viability, % of control (lower = more cytotoxic) stood at 218% [at 92.2 µM].

On to `O=C(NCCCNc1nc(Nc2cccc(NC(=O)N3CCCC3)c2)ncc1I)c1cccs1`, for which the cell viability, % of control (lower = more cytotoxic) is 5.4%.

For `CC1(C)CCC(c2ccc(Cl)cc2)=C(CN2CCN(c3ccc(C(=O)NS(=O)(=O)c4ccc(N[C@H](CCN5CCOCC5)CSc5ccccc5)c(S(=O)(=O)C(F)(F)F)c4)cc3)CC2)C1`, the cell viability, % of control (lower = more cytotoxic) amounted to 7.3%.

In the case of `CC(C)c1ccc(Cn2ccc3c4c(N)nc(NC5CC5)nc4ccc32)cc1`, the cell viability, % of control (lower = more cytotoxic) was found to be 3.92%.

As to `C#Cc1cccc(Nc2ncnc3cc(OC)c(OCCCCCCC(=O)NO)cc23)c1`, the cell viability, % of control (lower = more cytotoxic) worked out at 44.2%.

In the case of `O=C(Nc1cc(C(F)(F)F)cc(C(F)(F)F)c1)c1cc(Cl)ccc1O`, the cell viability, % of control (lower = more cytotoxic) stood at 7.43%.

In the case of `O=C1CCC[C@@H]2[C@H]3CCC[N+]4([O-])CCC[C@@H](CN12)[C@@H]34` (stereo not given in full), the cell viability, % of control (lower = more cytotoxic) came to 92.5%.

As to `Clc1cccc(-n2nnnc2NCc2ccccc2Oc2ccccn2)c1Cl`, the cell viability, % of control (lower = more cytotoxic) is 100%.

As to `Cn1c2cc(S(C)=O)sc2c2cnn(Cc3cccc(N)c3)c(=O)c21` (stereo not given), the cell viability, % of control (lower = more cytotoxic) was 123%.

Take `O=C(Nc1ncc(-c2cc(C(F)F)nn2-c2c(Cl)cccc2Cl)s1)C1CC1`: the cell viability, % of control (lower = more cytotoxic) came to 23.6%.

In the case of `CCNC(=O)Nc1ccc2ncc(Nc3ccc(C)cc3)nc2n1`, the cell viability, % of control (lower = more cytotoxic) worked out at 50.5%.

With `O=C(CCCCCCNC(=O)c1cnc(N(c2ccccc2)c2ccccc2)nc1)NO`, the cell viability, % of control (lower = more cytotoxic) is 5.14%.

With `Cc1nc(N)ncc1-c1nc(N2CCOCC2)c2sc(C(C)(C)O)cc2n1`, the cell viability, % of control (lower = more cytotoxic) was determined as 38.1%.

For `CC[C@H](CO)Nc1nc(NCc2ccccc2)c2ncn(C(C)C)c2n1`, the cell viability, % of control (lower = more cytotoxic) stood at 11.9%.

Take `Cc1cc(Nc2ncnc3ccc(-c4ccc(CNCCS(C)(=O)=O)o4)cc23)ccc1Oc1ccn2ncnc2c1`: the cell viability, % of control (lower = more cytotoxic) stood at 3.66%.

Consider `C[C@@H](Oc1cc(-n2cnc3ccc(CN4CCN(C)CC4)cc32)sc1C(N)=O)c1ccccc1C(F)(F)F`, for which the cell viability, % of control (lower = more cytotoxic) was determined as 3.33%.

Consider `COc1cc2c(Oc3ccc(NC(=O)C4(C(=O)Nc5ccc(F)cc5)CC4)cc3F)ccnc2cc1OCCCN1CCOCC1`, for which the cell viability, % of control (lower = more cytotoxic) is 10.2%.

In the case of `C[C@]12CC[C@H](O)CC1=CCC1C2CC[C@]2(C)C(n3cnc4ccccc43)=CCC12` (stereo not given in full), the cell viability, % of control (lower = more cytotoxic) turned out to be 109%.

Regarding `CNC(=O)c1nn(C)c2c1C(C)(C)Cc1cnc(Nc3ccc(N4CCN(C)CC4)cc3)nc1-2`, the cell viability, % of control (lower = more cytotoxic) is 3.63%.

As to `C=CCn1c(=O)c2cnc(Nc3ccc(N4CCN(C)CC4)cc3)nc2n1-c1cccc(C(C)(C)O)n1`, the cell viability, % of control (lower = more cytotoxic) was determined as 169%.

As for `CCN1CCN(Cc2ccc(-c3cc4c(N[C@H](C)c5ccccc5)ncnc4[nH]3)cc2)CC1`, the cell viability, % of control (lower = more cytotoxic) amounted to 42.9%.

On to `COC(=O)Nc1ccc(-c2nc(N3CCOCC3)c3cnn(C4CCN(Cc5cccnc5)CC4)c3n2)cc1`, for which the cell viability, % of control (lower = more cytotoxic) amounted to 4.27%.

Regarding `COc1cc2ncnc(Nc3ccc(F)c(Cl)c3)c2cc1NC(=O)C=CCN1CCCCC1`, the cell viability, % of control (lower = more cytotoxic) came to 10%.

For `CN1c2cc(O)c(N=NC(N)=O)cc2CC1S(=O)(=O)O` (stereo not given), the cell viability, % of control (lower = more cytotoxic) came out at 170%.

Take `Cc1c(Cn2c(C)nc3c(C(=O)O)cc(N4CCOCC4)cc32)cccc1C(F)(F)F`: the cell viability, % of control (lower = more cytotoxic) was determined as 52.8%.

As to `Cc1ccc(C(=O)Nc2cccc(C(F)(F)F)c2)cc1-c1ccc2nc(NCCN3CCOCC3)ncc2c1`, the cell viability, % of control (lower = more cytotoxic) is 11.1%.

Regarding `CN(C)CC(C)(C)CNc1nn2c(-c3ccccc3)nnc2cc1C1CCC1`, the cell viability, % of control (lower = more cytotoxic) is 13.9%.

On to `Cc1cc(CN2CCN(c3c(Br)cnc4nc(-c5ccc(N6CCN(C)CC6)cc5)[nH]c34)CC2)no1`, for which the cell viability, % of control (lower = more cytotoxic) worked out at 3.72%.
